# From PubChem BioAssay AID652154 (Broad Institute, 2013)
# Screen size: about 360,000 compounds; about 4,200 (1.2%) were called active. This excerpt belongs to a sample that is enriched for actives. Values without a mark were called inactive.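 Rule for the calls: active = mean replicate inhibition at least 60% with every replicate also reaching 60%; inconclusive = only one of the two criteria is met; inactive = mean below 60% and not all replicates reaching 60%.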
# Assay: PAX8 transcriptional activity inhibition in RMG-I – RMG-I cells, luciferase, single concentration, primary screen (AID 652154);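 note: luciferase light reporting Pax8 driven TPO promoter activity; plate controls were median of neutral control wells for no effect and mitoxantrone controls for full effect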
# Conditions: RMG-I TPO-luciferase reporter, SteadyGlo, 24 h; at 12.6 µM; hits give high values
row,SMILES,inhibition
1,O=C(OCC(=O)N1CCN(C(=O)c2ccco2)CC1)c1ccc(Cl)c(Cl)c1,6.78%
2,O=C(NCC1CC1)[C@@H]1[C@@H](CO)[C@@H]2Cn3c(ccc(C4=CCCC4)c3=O)[C@H]1N2CCC(F)(F)F,-4.22%
3,CCNC(=O)C[C@H]1CC[C@@H]2[C@H](COC[C@H](O)CN2S(=O)(=O)c2ccc(Oc3ccccc3)cc2)O1,-12.7%
4,C[C@H](CO)N1C[C@H](C)[C@@H](CN(C)Cc2ccccn2)Oc2ncc(-c3cccc(F)c3)cc2C1=O,-0.625%
5,O=C(C1CCOCC1)N1CC(=O)N2[C@H](CO)[C@H](c3ccc(C#Cc4cccc(F)c4)cc3)[C@H]2C1,-14.5%
6,C[C@@H]1CCCCO[C@@H](CN(C)Cc2ccc(Cl)c(Cl)c2)[C@H](C)CN([C@H](C)CO)C(=O)c2cc(NC(=O)Nc3ccc(F)cc3)ccc2O1,102% (active)
7,C[C@@H]1CCCCO[C@H](CN(C)C(=O)NC2CCCCC2)[C@H](C)CN([C@H](C)CO)C(=O)c2cc(NS(=O)(=O)c3ccc(Cl)cc3)ccc2O1,53.7%
8,Fc1ccc(/C=N/n2c(COc3ccccc3)n[nH]c2=S)cc1,-9.55%
9,CCC(=O)Nc1ccc2c(c1)C(=O)N(C)C[C@H](OC)[C@H](C)CN(CCC(F)(F)F)[C@H](C)CO2,-9.12%
10,C[C@H](CO)N1C[C@H](C)[C@@H](CN(C)C(=O)Nc2ccc3c(c2)OCO3)OCCCC[C@H](C)Oc2ccc(NC(=O)Nc3ccc4c(c3)OCO4)cc2C1=O,12%
11,Cc1ccccc1-c1ccc([C@@H]2[C@H](CO)N3CCCCN(S(=O)(=O)c4ccc(F)cc4)C[C@@H]23)cc1,-34.4%
12,O=C(c1ccncc1)N1CC(=O)N2[C@H](CO)[C@@H](c3ccc(-c4cccnc4)cc3)[C@H]2C1,7.54%
13,COc1ccc(CN(C)C[C@H]2Oc3c(NS(=O)(=O)c4ccc(Cl)cc4)cccc3C(=O)N([C@H](C)CO)C[C@H]2C)cc1,5.03%
14,NC1=CC(=O)C(=O)c2cccnc21,117% (active)
15,C[C@@H]1CN([C@H](C)CO)S(=O)(=O)c2ccc(C3=CCCC3)cc2O[C@H]1CN(C)C(=O)Nc1ccc2c(c1)OCO2,8.58%
16,O=C(Nc1ccccc1F)N1[C@H](CO)[C@H]2c3ccccc3NC[C@H]21,-4.34%
17,C[C@H](CO)N1C[C@H](C)[C@H](CN(C)Cc2cccc(F)c2)Oc2ncc(C#CCN(C)C)cc2C1=O,10.3%
18,C[C@H]1CN([C@@H](C)CO)C(=O)Cc2cc(NC(=O)Nc3ccc4c(c3)OCO4)ccc2O[C@H]1CN(C)Cc1ccc(C(=O)Nc2ccccc2N)cc1,37.5%
19,Cc1ccc(S(=O)(=O)Nc2ccc3c(c2)C(=O)N([C@H](C)CO)C[C@@H](C)[C@H](CN(C)Cc2ccccc2)OCCCC[C@H](C)O3)cc1,45.2%
20,O=C(Cc1ccccc1)N1C[C@@H]2[C@H](c3ccccc31)[C@@H](CO)N2C(=O)C1CC1,6.8%
21,Cn1c(CCN2CCCC2)nc2cc(NS(=O)(=O)c3ccccc3)ccc21,119% (active)

row,SMILES,inhibition
1,C/C=C/c1ccc([C@H]2[C@@H](C#N)N(C(=O)CN3CCOCC3)[C@@H]2CO)cc1,-6.35%
2,Cn1cnc(CCNC(=O)[C@H]2[C@H](CO)[C@H]3Cn4c(cccc4=O)[C@H]3N2C(=O)Nc2ccccc2)c1,-6.72%
3,O=C(C[C@@H]1CC[C@H]2[C@@H](COC[C@@H](O)CN2Cc2nccs2)O1)NCc1ccc(-c2ccccc2)cc1,23%
4,C[C@H]1CCCCO[C@@H](CN(C)Cc2ccc3c(c2)OCO3)[C@@H](C)CN([C@@H](C)CO)C(=O)c2cc(NC(=O)Nc3ccc(F)cc3)ccc2O1,87.4% (active)
5,C[C@@H]1CN([C@@H](C)CO)C(=O)c2cc(NS(=O)(=O)c3ccccc3)ccc2O[C@H]1CN(C)CC1CC1,-3.75%
6,CSc1nc(-c2ccccc2)nc(C(Cl)Cl)n1,99.3% (active)
7,COc1ccc(CNC(=O)CN2C(=O)c3ccccc3S2(=O)=O)cc1,75.6% (active)
8,Cc1ccc(S(=O)(=O)Nc2ccc3c(c2)C(=O)N([C@@H](C)CO)C[C@@H](C)[C@H](CN(C)Cc2ccc(Cl)c(Cl)c2)OCCCC[C@@H](C)O3)cc1,75.8% (active)
9,N#Cc1cccc(-c2ccc([C@H]3[C@@H](CO)N4CCCCN(C(=O)Nc5ccccc5)C[C@H]34)cc2)c1,-12.5%
10,C[C@@H]1CN([C@H](C)CO)S(=O)(=O)c2ccc(C#CC3(O)CCCC3)cc2O[C@@H]1CN(C)C(=O)c1cccnc1,-6.88%
11,O=C(C[C@@H]1C=C[C@@H](NC(=O)c2cccnc2)[C@H](CO)O1)NCc1ccncn1,2.15%
12,CN(C)C(=O)[C@H]1[C@H](CO)[C@H]2Cn3c(ccc(-c4ccc(F)cc4)c3=O)[C@H]2N1C(=O)c1ccccn1,-7.59%
13,Cc1ccc(S(=O)(=O)N[C@H]2CC[C@H](CC(=O)NCc3ccccc3F)O[C@@H]2CO)cc1,3.28%
14,C[C@@H]1CCCCO[C@@H](CN(C)Cc2ccc(Cl)c(Cl)c2)[C@H](C)CN([C@@H](C)CO)C(=O)c2cc(NS(C)(=O)=O)ccc2O1,6.58%
15,O=C(c1ccncc1)N1C[C@@H]2[C@H](c3ccccc31)[C@H](CO)N2C(=O)c1ccncc1,-12.9%
16,C[C@@H]1CN([C@@H](C)CO)C(=O)Cc2cc(NC(=O)CCCN(C)C)ccc2O[C@@H]1CN(C)Cc1ccc(-c2ccccc2)cc1,10.4%
17,COc1ccc(S(=O)(=O)Nc2cccc3c2O[C@@H](CN(C)Cc2ccc(-c4ccccc4)cc2)[C@H](C)CN([C@H](C)CO)C3=O)cc1,-16.5%
18,Cc1cccc(N(Cc2ccccc2)C(=O)c2ccccc2F)c1,3.65%
19,O=C(C[C@@H]1C[C@@H]2c3cc(NC(=O)NC4CCCC4)ccc3O[C@@H]2[C@@H](CO)O1)NCc1ccccc1,-4.64%
20,Cc1onc(-c2ccccc2)c1C(=O)NNC(=S)NC(=O)c1ccc(F)cc1,69.8% (active)
21,CO[C@H]1CN(C)C(=O)c2ccc(NS(=O)(=O)c3cn(C)cn3)cc2OC[C@@H](C)N(CC2CC2)C[C@H]1C,-11.1%

row,SMILES,inhibition
1,O=C(C1CCC1)N1CCCCN2[C@H](CO)[C@H](c3ccc(-c4cccc(F)c4)cc3)[C@@H]2C1,-30.2%
2,CO[C@H]1CN(C)C(=O)c2ccc(NC(=O)CC(F)(F)F)cc2OC[C@@H](C)N(C(=O)c2ccccc2F)C[C@@H]1C,-20.3%
3,CN(Cc1ccc(F)cc1)C(=O)CN1C(=O)c2ccccc2S1(=O)=O,-2.85%
4,C[C@@H]1CCCCO[C@@H](CN(C)C(=O)C2CCCCC2)[C@H](C)CN([C@H](C)CO)C(=O)c2cc(NC(=O)Cc3ccccc3)ccc2O1,-7.3%
5,CO[C@@H]1CN(C)C(=O)c2cc(NC(=O)c3cnccn3)ccc2OC[C@@H](C)N(CC2CC2)C[C@H]1C,6.97%
6,CCOC(=O)c1c(C)[nH]c2c1-c1ccccc1C(=O)C2=O,107% (active)
7,CS(=O)(=O)N1CC(=O)N2[C@@H](CO)[C@@H](c3ccc(C#CCC4CCCC4)cc3)[C@@H]2C1,0.153%
8,C/C(CC1CC(C)(C)OC1=O)=N/Nc1nc(-c2ccccc2)cs1 (stereo not drawn),19.2%
9,Cc1cc(C(=O)NCCc2ccc(Cl)cc2)c(C)o1,-114%
10,CC[n+]1cc(C)ccc1/C=C/c1ccc(N(C)C)cc1,86.7% (active)
11,N#Cc1c(NC(=O)CCCl)sc2c1CCCCC2,60.9% (active)
12,COc1ccc(-c2ccc(C3[C@@H]4CN(S(=O)(=O)c5cn(C)cn5)C[C@H]3N4)cc2)cc1 (stereo partly drawn),-15.4%
13,O=C(N[C@H]1CC[C@H](CCn2cc(C3(O)CCCC3)nn2)O[C@H]1CO)C1CC1,13.3%
14,COC(=O)C[C@@H]1CC[C@H]2[C@H](COc3ccc(NC(=O)c4ccccc4F)cc3C(=O)N2C)O1,9.97%
15,C[C@@H]1CN([C@@H](C)CO)C(=O)c2c(c3ccccc3n2C)-c2ccccc2CO[C@@H]1CN(C)S(=O)(=O)c1cccs1,12.1%
16,C[C@@H]1CN([C@@H](C)CO)C(=O)c2cccc(NS(=O)(=O)c3cn(C)cn3)c2O[C@@H]1CN(C)Cc1ccc(Cl)c(Cl)c1,-5.72%
17,C[C@H]1CN([C@@H](C)CO)C(=O)Cc2cc(NS(=O)(=O)c3ccc(F)cc3)ccc2O[C@H]1CN(C)Cc1ccc(C(F)(F)F)cc1,-55.2%
18,COc1ccc(CN(C)C[C@H]2OCCCC[C@@H](C)Oc3ccc(NC(=O)Nc4cccc5ccccc45)cc3C(=O)N([C@H](C)CO)C[C@@H]2C)cc1,14.2%
19,C[C@@H]1CN([C@H](C)CO)C(=O)Cc2cc(NC(=O)CCC(F)(F)F)ccc2O[C@@H]1CN(C)Cc1ccncc1,-1.08%
20,O=C1OCC2=C1C(c1ccc(Cl)cc1)c1cc3c(cc1O2)OCO3 (stereo not drawn),11%
21,CC(C)Cc1nnc(NC(=O)CCc2ccccc2)s1,-22.6%
